Source: PubChem BioAssay (National Center for Advancing Translational Sciences (NCATS))
An excerpt weighted towards active compounds, which were near 2.8% of everything screened.
a7 integrin act – integrin-mediated muscular dystrophy alleviation activation; alpha7betagal myoblasts, beta-gal FDG fluorescence, 48 h; Potency, µM (series often up to 38.3 µM), inactives show at the highest dose activation, usual class: activators; 350,000 tested, 0.064% active; AID 624291;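 further: potency means the concentration at half of the fitted maximal effect; 100% = response of the positive control SU9516; nearly all actives have a fitted effect of over 60% in size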
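alpha7betagal+/- myoblasts (passage 13, 250/well) treated 48 h at 37C with compounds at 1:260 dilution of DMSO stock. Lysed, then beta-galactosidase activity read as FDG fluorescence (ex 480/em 540) after 30 min, with pre-read for autofluorescence.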
CBFb RUNX1 block – inhibitors of human CBF-beta and RUNX1 interaction; Q01196+Q13951; AlphaScreen CBFb-His/RUNX1-biotin binding, biochemical; Potency, µM (series often up to 59.8 µM), inactives show at the top dose activity, negative = inhibition, hits mostly inhibitors; 230,000 tested, under 10 active; AID 1477; further: % of control where 0% means no effect
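CBFb-His/RUNX1-biotin, 30 nM each, preincubated 20 min RT; compound 15 min RT; Ni + streptavidin beads 50 ng each, 90 min RT; AlphaScreen read.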
D3 antag – antagonists of human D3 dopamine receptor. P35462. D3R cells, DiscoveRx beta-arrestin luminescence, antagonist mode; hits give low values. max response, negative = inhibition, %. 360,000 tested, 2.5% active. AID 652054; in the data active means max response below about -50%; inconclusive means no clear call, values can overlap the other calls; further: on the % scale 0 is the no-effect control and ±100 the full control effect
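Cells expressing the human receptor were seeded at 1500 cells/well, incubated overnight at 37 degrees C in 5% CO2, then exposed to library compounds with dopamine controls for 90 minutes at 37 degrees C before luminescent detection.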
PTHR1 agonist – PTHR1 (human) receptor agonism; 410,000 tested, 0.075% active; AID 743266; Q03431; Potency, µM (highest dose often 115 µM), inactives show top-dose activation, actives largely listed as activators; HEK293 GP2 PTHR1 cells, GloSensor cAMP luminescence, 1 h; further: potency means the concentration at half of the fitted maximal effect; nearly all actives have a fitted effect of over 55% in size
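HEK-293-derived GP2 cells expressing PTHR1 and a GloSensor cAMP reporter, 3,000/well, plated overnight, given luciferin plus IBMX (each 0.5 mM as added) for 1 h at 37 °C, then compound for 1 h at 37 °C. Luminescence was read after 15 min at room temperature.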
MBNL1-CUG inh – MBNL1-poly(CUG) RNA binding inhibition; Q9NR56; TR-FRET MBNL1-His/biotin-(CUG)12 binding, 665/545 ratio; 280,000 tested, 0.036% active; AID 2675; Potency, µM (highest dose often 57.5 µM), inactives show at the top dose activity change, negative = inhibition, usual class: inhibitors; active means well fitted inhibition curve with a large enough effect in the signal ratio, with a control signal flat, not every such curve was filed as active; inconclusive means small, poorly fitted or top-dose-only effect, or effect the other way, or a change in a side signal; inactive means no such curve, though single readings can be large or run the other way; the % refers to the signal ratio; further: potency means the concentration at half of the fitted maximal effect; on the % scale 0 is the no-effect control and ±100 the full control effect
Target sequence (Q9NR56 whole entry, looked up): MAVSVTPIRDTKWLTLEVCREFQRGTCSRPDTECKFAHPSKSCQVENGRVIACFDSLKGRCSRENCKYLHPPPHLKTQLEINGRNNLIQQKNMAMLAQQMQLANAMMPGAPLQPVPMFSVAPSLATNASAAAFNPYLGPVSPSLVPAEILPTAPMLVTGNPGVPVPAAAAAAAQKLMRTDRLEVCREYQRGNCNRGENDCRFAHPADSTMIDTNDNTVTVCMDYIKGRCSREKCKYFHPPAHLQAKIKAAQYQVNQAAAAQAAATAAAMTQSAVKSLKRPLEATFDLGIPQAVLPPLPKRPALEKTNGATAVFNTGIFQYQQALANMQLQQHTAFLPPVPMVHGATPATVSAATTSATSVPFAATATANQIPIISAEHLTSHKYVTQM
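His-tagged MBNL1 binding to biotinylated (CUG)12 RNA was measured by TR-FRET using terbium anti-His antibody (0.055 ng/ul final) and streptavidin-XL665 (5 nM final). Compounds were titrated 92 nM to 58 uM; 60 min at room temperature.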
D3 ag – activates the human D3 dopamine receptor; P35462; D3R DiscoveRx beta-arrestin cells, luminescence, 90 min; max activation, %; 410,000 tested, 0.58% active; AID 652048; in the data active means max activation above about 30%; further: 0% is about no effect
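Agonist-mode cell screen: cells plated at 1500/well and incubated overnight at 37 °C, then exposed to library compounds for 90 min at 37 °C. Detection reagent was added for 30–60 min at room temperature, and luminescence was read.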
* marks the source's active call; other numbers are inactive results; i = inactive; ? = inconclusive; . = no result given; [ ] = dose if it differs, or a comment. Unless noted, the call rests on the fitted dose curve; in most records, active means well fitted curve in the direction sought with a large enough effect; inconclusive means small, poorly fitted or top-dose-only effect, or another doubt; inactive means no such curve, though single readings can be large; an effect the other way counts as inactive or inconclusive.

SMILES | a7 integrin act | CBFb RUNX1 block | D3 antag | PTHR1 agonist | MBNL1-CUG inh | D3 ag
O=C(NCCN1CCN(Cc2ccccc2)CC1)Nc1cc(Cl)cc(Cl)c1 | -51% | -4% | -10 | -34% | . | -18
Cc1ccccc1NC(=O)c1nc(S(C)(=O)=O)ncc1Cl | -80% | . | -81* | -36% | 10% | -13
O=[N+]([O-])c1cccc(/C=N\N2CCN(Cc3ccccc3Cl)CC2)c1 | 4% | -17% | -78* | -67%[57.5 µM] | 15% | -1
O=C(CN1CCN(c2ccccc2O)CC1)Nc1ccc2c(c1)CCC2 | -3% | 1% | -72* | -11% | 10% | -12
COc1ccc(/C=N/Nc2nnc(C)n2N)cc1OC(C)=O | -1% | . | -56* | -4% | 14% | -10
O=C(NCCc1ccccn1)c1ccc(OC2CCN(CCc3ccccc3)CC2)cc1 | -13% | . | -62* | -27% | -2% | -28
COc1cc([N+](=O)[O-])cc(/C=N/NC(=O)C(C)Nc2cccc(C)c2)c1O (stereo not drawn) | 12% | 3% | -55* | 0% | ? | -19
COc1ccc(COC(=O)N/N=C2/C[C@@H](O)[C@@H](O)[C@@H]3[C@@H]4C(=O)N(C5CCCCC5)C(=O)[C@H]4CC[C@@H]23)cc1 | . | 16%[13.1 µM] | . | . | . | .
CN(C)S(=O)(=O)c1ccc(Cl)c(C(=O)NC2CCN(Cc3ccccc3)C2)c1 (stereo not drawn) | -10% | . | -59* | i | 0% | -13
CC(C)(C)c1cc(C(=O)CCN2CCOCC2)cc(C(C)(C)C)c1O | 15% | . | -7 | 0% | -11% | -22
CN1CCN(C(=O)c2ccc(C3SCC(=O)N3Cc3ccco3)cc2)CC1 (stereo not drawn) | -3% | ? | -59* | i | -9% | 1
CC/C(C)=N/O | . | 4%[21.7 µM] | . | . | . | .
Oc1ccc(Oc2ccc3c(C(F)(F)F)cc(C(F)(F)F)nc3n2)cc1 | -46% | 4% | 85 | -26% | 15% | 44*
COc1ccc(C(=O)Nc2cc(C(=O)c3ccccc3)c(C)oc2=O)cc1 | -62% | 0% | -62* | -16% | -7% | -8
O=C(c1cc2c(s1)CCCC2)N1CCN(CCO)CC1 | -23% | . | ? | -6% | . | -19
Cc1ccc2cc(CCNC(=O)c3ccco3)c(=O)[nH]c2c1 | 9% | 1% | -103* | -17%[57.5 µM] | 3% | 6
COc1cc(OCc2ccccc2)c(OC)c(OCc2ccccc2)c1 | -13% | . | 28 | -11% | . | 40*
CCOC(=O)c1c(NC(=O)c2cccs2)sc(CC)c1-c1cccs1 | -16% | ? | 31 | -6% | -6% | 62*
O=[N+]([O-])c1ccccc1OCCCN1CCOCC1 | -8% | 3% | ? | i | 8% | -45
O=C(O)c1ccc2c(c1)C(=O)N(C(Cc1ccc(O)cc1)C(=O)O)C2=O (stereo not drawn) | -8% | 6% | -70* | i | 9% | -2
O=C(c1cccs1)N1CCc2c([nH]c3ccccc23)C1c1ccc(Cl)cc1 (stereo not drawn) | 2% | -17% | -53* | i | -2% | -6
O=C(O)CCN1C(=O)CC(N2C(=O)/C(=C/c3ccc(Cl)cc3)SC2=S)C1=O (stereo not drawn) | -39% | -3% | 0 | -16% | ? | 31*
Cc1ccc(CCNS(=O)(=O)c2cnc[nH]2)cc1 | 3% | 1% | -66* | i | -3% | -4
CCOC(=O)C1CCN(Cc2cccc(OC)c2)CC1 | 13% | 3% | -23 | 24%[57.5 µM] | 10% | -14
CCn1cc(C(=O)N[C@@H](CCSC)C(=O)NCCCN2CCOCC2)c(=O)c2cc3c(cc21)OCO3 | 7% | . | 1 | -17% | -15% | -11
CCCn1cc2c(c1-c1ccc(C)cc1)c(=O)n(C)c(=O)n2C | 1% | -10% | 5 | i | 1% | 3
O=C(N/N=C/c1sc(N2CCOCC2)nc1-c1ccccc1)c1ccccc1Cl | 18% | 2% | -12 | i | 7% | -2
O=C(CNc1ccccc1OC(F)F)N1CCc2ccccc21 | -6% | 1% | -3 | -9% | 5% | 0
Cc1cc[n+](C(C)C(=O)c2ccc(Cl)cc2)cc1 (stereo not drawn) | 2% | . | ? | 14% | -1% | -13
